The supplement of paper PMC13380429

What was measured:
[1] = tested on: Vero E6 infected with SARS-CoV-2; assay: morphology score (similarity to uninfected cells); higher = more like uninfected cells; settings: 24 h
[2] = tested on: Vero E6 infected with SARS-CoV-2; assay: SARS-CoV-2 infection rate relative to infected DMSO; higher = more infection, active = 60 or less; settings: 24 h

SMILES | morphology score [1] | SARS-CoV-2 infection rate [2]
O=C(/C=C/c1ccc(O)c(O)c1)c1ccc(O)cc1O [butein] (10 µM) | 0.256 | 106% (inactive)
CC(=O)Oc1ccc(C(c2ccc(OC(C)=O)cc2)c2ccccn2)cc1 [bisacodyl] (10 µM) | 0.261 | 85.5% (inactive)
Cn1cc(-c2ccc(S(=O)(=O)n3ccc(/C=C/C(=O)Nc4ccccc4N)c3)cc2)cn1 (10 µM) | -0.0742 | 105% (inactive)
CC(C)NC(=O)N1CC[C@H](NC2=Nc3cc(F)ccc3N(CC(F)F)c3ccc(Cl)cc32)C1 (0.833333 µM) | 0.0642 | 89% (inactive)
COc1c(C)c2c(c(O)c1C/C=C(\C)CCC(=O)OCCN1CCOCC1)C(=O)OC2 [mycophenolate-mofetil] (10 µM) | -0.124 | 108% (inactive)
O=C(CCCN1CCC(n2c(=O)[nH]c3ccccc32)CC1)c1ccc(F)cc1 [benperidol] (10 µM) | -0.264 | 118% (inactive)
CCNC(=O)[C@@H]1CCCN1C(=O)[C@H](CCCNC(=N)N)NC(=O)[C@H](CC(C)C)NC(=O)[C@@H](CC(C)C)NC(=O)[C@H](Cc1ccc(O)cc1)NC(=O)[C@H](CO)NC(=O)[C@H](Cc1c[nH]c2ccccc12)NC(=O)[C@H](Cc1c[nH]cn1)NC(=O)[C@@H]1CCC(=O)N1 [leuprolide] (10 µM) | -0.258 | 118% (inactive)
CNS(=O)(=O)Cc1ccc2[nH]cc(CCN(C)C)c2c1 [sumatriptan] (10 µM) | 0.205 | 98% (inactive)
CCOc1ccc(-c2nc(-c3cccc4c3CCC4NCCO)no2)cc1OCC (stereo unspecified) (10 µM) | 0.847 | 12% (active)
C[C@H]1[C@@H](O)O[C@@H]2O[C@@]3(C)CC[C@H]4[C@H](C)CC[C@@H]1[C@@]24OO3 (10 µM) | 0.225 | 84% (inactive)
c1ccc(CCNc2nc(-c3ccccc3)cs2)cc1 [fanetizole] (10 µM) | -0.0158 | 99.5% (inactive)
CCCCCCCCCCC(O)C1C=CC2C(=O)N(c3ccccc3)C(=O)C2N1Nc1ccc([N+](=O)[O-])cc1 (stereo unspecified) (10 µM) | 0.496 | 69.5% (inactive)
CCn1c(-c2nonc2N)nc2c(C#CC(C)(C)O)ncc(OC[C@H]3CCCNC3)c21 (10 µM) | 0.337 | 105% (inactive)
CC(C)(C)NCC(O)COc1cc(Cl)ccc1Cl (stereo unspecified) [cloranolol] (10 µM) | -0.0735 | 100% (inactive)
CC1(C)CCC(C)(C)c2cc(C3(c4ccc(C(=O)O)cc4)OCCO3)ccc21 (10 µM) | -0.00895 | 110% (inactive)
CN1CCC[C@@H]1Cc1c[nH]c2ccc(CCS(=O)(=O)c3ccccc3)cc12 [eletriptan] (10 µM) | 0.207 | 102% (inactive)
C/C=C(/C)C(=O)O[C@H]1[C@H](OC(C)=O)[C@@]2(CO)C(CC1(C)C)C1=CCC3[C@@]4(C)CCC(O[C@@H]5O[C@H](C(=O)O)[C@@H](O[C@@H]6O[C@H](CO)[C@@H](O)[C@H](O)[C@H]6O)[C@H](O)[C@H]5O[C@@H]5O[C@H](CO)[C@@H](O)[C@H](O)[C@H]5O)[C@](C)(CO)C4CC[C@@]3(C)[C@]1(C)C[C@H]2O.C/C=C(\C)C(=O)O[C@H]1[C@H](OC(C)=O)[C@@]2(CO)C(CC1(C)C)C1=CCC3[C@@]4(C)CCC(O[C@@H]5O[C@H](C(=O)O)[C@@H](O[C@@H]6O[C@H](CO)[C@@H](O)[C@H](O)[C@H]6O)[C@H](O)[C@H]5O[C@@H]5O[C@H](CO)[C@@H](O)[C@H](O)[C@H]5O)[C@](C)(CO)C4CC[C@@]3(C)[C@]1(C)C[C@H]2O (stereo partly specified) [escin] (0.833333 µM) | -0.0809 | 118% (inactive)
COc1ccc(COc2cc3oc(=O)c4cc(C(C)O)ccc4c3cc2OC)cc1 (stereo unspecified) [palomid-529] (10 µM) | 0.0689 | 113% (inactive)
CN1CC[C@@H]2CN3CCc4cccc(c43)[C@@H]2C1 (10 µM) | -0.0541 | 108% (inactive)
CCC(C/C=C/c1ccccc1)(c1ccccc1)N(C)CC1CC1 (stereo unspecified) [igmesine] (10 µM) | 0.316 | 97.5% (inactive)
CCOC(=O)Nc1ccc(NCc2ccc(F)cc2)nc1N [flupirtine] (10 µM) | 0.0326 | 99% (inactive)
CCCCCCCCCCCCCCCCCCCCCCO [docosanol] (10 µM) | 0.0474 | 102% (inactive)
O=C(COc1ccc(Cl)cc1)N1CCN(Cc2ccc3c(c2)OCO3)CC1 [fipexide] (10 µM) | -0.165 | 112% (inactive)
